Measurements taken from PubChem BioAssay.
Values joined by “and” are separate entries in the source; they are usually repeats but may differ in a detail not shown here. Equal values may be shown once. Results filed as inconclusive are left out. Active and inactive are the calls of the source.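 The calls were made as follows, unless noted: active = thallium flux through the channel raised or lowered by more than 3 SD from vehicle-only wells, actives on both sides; inactive = the rest.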

Experiments:
[1] = Cy5 fluorescence interference with SSB-bound oligo, artefact control for HCV NS3 helicase inhibitor project, biochemical, NIH Clinical Collection, E. coli SSB (AID 743268; call rule not given here)
[2] = growth inhibition of DIPG glioma cells, dose response, cell-based, JHH-DIPG-1, MIPE4.0, CellTiter-Glo, qHTS (AID 1347062; cut-off not given, nearly all actives have AC50 up to about 27 µM;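 as to AC50: cells exposed to compound for two days before readout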); conditions: JHH-DIPG-1 viability, CellTiter-Glo ATP luminescence
[3] = growth inhibition of DIPG glioma cells, dose response, cell-based, SU-DIPG-IV, MIPE4.0, CellTiter-Glo, qHTS (AID 1347063; cut-off not given, nearly all actives have AC50 up to about 30 µM;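 also: compound exposure lasted 48 hours before the viability readout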); conditions: SU-DIPG-IV viability, CellTiter-Glo ATP luminescence
F380Y = test: modulators of BK channel variants, profiling panel, selectivity assay, cell-based, U2OS BacMam, thallium flux, beta subunits (AID 1259406); conditions: at 30 µM;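 also: initial slope of Thallos dye fluorescence rise after thallium is added; log ratio against the mean of 0.3% DMSO vehicle wells on the same plate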
F380Y/beta1 = test: as above; conditions: at 30 µM
F380Y/beta2Delta = test: as above; conditions: at 30 µM
F380Y/beta4 = test: as above; conditions: at 30 µM
[4] = biological target: Calcium-activated potassium channel subunit alpha-1 (Homo sapiens) + Leucine-rich repeat-containing protein 26 (Homo sapiens) (UniProt Q12791+Q2I0M4); test: as above; conditions: F380Y/Slo1WT/gamma1, at 30 µM
R275C = test: as above; conditions: at 30 µM
R275C/beta1 = test: as above; conditions: at 30 µM
R275C/beta2Delta = test: as above; conditions: at 30 µM
R275C/beta4 = test: as above; conditions: at 30 µM
R275C/Slo1WT/beta2 = test: as above; conditions: at 30 µM
[5] = biological target: ATP-dependent translocase ABCB1 (Homo sapiens) (UniProt P08183); test: MDR1 (ABCB1) efflux transporter inhibition, cell-based (AID 377; in the data active = fluorescence slope change above about 50%); conditions: MDR1-expressing cells, fluorescent substrate accumulation slope; stronger effect = higher value; concentration not given here
[6] = reducers of polyQ inclusions in PC12 cells, cell-based, NGF-treated PC12, GFPQ80 (AID 1614); conditions: PC12 NGF-treated GFP-polyQ80 inclusion reduction;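 also: lower means fewer inclusions and 0 means no inclusions at all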
[7] = SU-DIPG-VI glioma cell viability, MIPE4.0 library, CellTiter-Glo luminescence, qHTS (AID 1347066; cut-off not given, nearly all actives have AC50 up to about 30 µM;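 also: cells exposed to compound for 48 hours before readout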); conditions: CellTiter-Glo ATP luminescence
[8] = liver-stage malaria parasite growth inhibition, primary screen, cell-based, HepG2, luciferase luminescence, HepG2 viability (AID 624349; in the data active = parasite load remaining mostly below about 12%, no sharp cut-off; inactive = mostly above about 10%;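 also: 100% = mean of DMSO negative control wells on the same plate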); conditions: P. berghei liver stage in HepG2, luciferase luminescence, concentration not given here; parasite load remaining: stronger effect = lower value; viability: measured here: HepG2 viability without parasites
[9] = LFS_MB_1R medulloblastoma cell growth inhibition, synergistic combos for chromothripsis tumors, cisplatin or BGB combos (AID 1671452; in the data active = inhibition above about 80%;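 also: cells exposed for 96 hours before readout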); conditions: LFS_MB_1R medulloblastoma cells, stronger effect = higher value
[10] = CRL2098 osteosarcoma cell growth inhibition, synergistic combos for chromothripsis tumors, BGB or cisplatin IC20 combos (AID 1671454; in the data active = inhibition above about 80%;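 also: cells exposed for 96 h before readout; 0% = vehicle DMSO and 100% = killing by high DMSO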); conditions: CRL2098 osteosarcoma cells, drug combinations, stronger effect = higher value
[11] = HD-MB03 medulloblastoma cell growth inhibition, synergistic combos for chromothripsis tumors, BGB or cisplatin IC20 combos (AID 1671455; in the data active = inhibition above about 83%;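 also: 0% = vehicle DMSO and 100% = high DMSO as cytotoxic control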); conditions: HD-MB03 medulloblastoma cells, stronger effect = higher value

Sequence of Calcium-activated potassium channel subunit alpha-1 (Homo sapiens) + Leucine-rich repeat-containing protein 26 (Homo sapiens) (Q2I0M4 whole entry, looked up, one chain of several): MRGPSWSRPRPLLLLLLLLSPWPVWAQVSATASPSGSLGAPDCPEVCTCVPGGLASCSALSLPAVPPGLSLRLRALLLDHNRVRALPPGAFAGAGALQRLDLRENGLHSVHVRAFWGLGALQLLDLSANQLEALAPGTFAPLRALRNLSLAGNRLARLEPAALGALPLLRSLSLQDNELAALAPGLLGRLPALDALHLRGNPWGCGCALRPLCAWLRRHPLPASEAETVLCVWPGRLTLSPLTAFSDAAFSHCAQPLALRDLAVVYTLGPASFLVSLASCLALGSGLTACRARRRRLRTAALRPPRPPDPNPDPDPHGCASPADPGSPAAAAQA
Sequence of ATP-dependent translocase ABCB1 (Homo sapiens) (P08183 whole entry, looked up): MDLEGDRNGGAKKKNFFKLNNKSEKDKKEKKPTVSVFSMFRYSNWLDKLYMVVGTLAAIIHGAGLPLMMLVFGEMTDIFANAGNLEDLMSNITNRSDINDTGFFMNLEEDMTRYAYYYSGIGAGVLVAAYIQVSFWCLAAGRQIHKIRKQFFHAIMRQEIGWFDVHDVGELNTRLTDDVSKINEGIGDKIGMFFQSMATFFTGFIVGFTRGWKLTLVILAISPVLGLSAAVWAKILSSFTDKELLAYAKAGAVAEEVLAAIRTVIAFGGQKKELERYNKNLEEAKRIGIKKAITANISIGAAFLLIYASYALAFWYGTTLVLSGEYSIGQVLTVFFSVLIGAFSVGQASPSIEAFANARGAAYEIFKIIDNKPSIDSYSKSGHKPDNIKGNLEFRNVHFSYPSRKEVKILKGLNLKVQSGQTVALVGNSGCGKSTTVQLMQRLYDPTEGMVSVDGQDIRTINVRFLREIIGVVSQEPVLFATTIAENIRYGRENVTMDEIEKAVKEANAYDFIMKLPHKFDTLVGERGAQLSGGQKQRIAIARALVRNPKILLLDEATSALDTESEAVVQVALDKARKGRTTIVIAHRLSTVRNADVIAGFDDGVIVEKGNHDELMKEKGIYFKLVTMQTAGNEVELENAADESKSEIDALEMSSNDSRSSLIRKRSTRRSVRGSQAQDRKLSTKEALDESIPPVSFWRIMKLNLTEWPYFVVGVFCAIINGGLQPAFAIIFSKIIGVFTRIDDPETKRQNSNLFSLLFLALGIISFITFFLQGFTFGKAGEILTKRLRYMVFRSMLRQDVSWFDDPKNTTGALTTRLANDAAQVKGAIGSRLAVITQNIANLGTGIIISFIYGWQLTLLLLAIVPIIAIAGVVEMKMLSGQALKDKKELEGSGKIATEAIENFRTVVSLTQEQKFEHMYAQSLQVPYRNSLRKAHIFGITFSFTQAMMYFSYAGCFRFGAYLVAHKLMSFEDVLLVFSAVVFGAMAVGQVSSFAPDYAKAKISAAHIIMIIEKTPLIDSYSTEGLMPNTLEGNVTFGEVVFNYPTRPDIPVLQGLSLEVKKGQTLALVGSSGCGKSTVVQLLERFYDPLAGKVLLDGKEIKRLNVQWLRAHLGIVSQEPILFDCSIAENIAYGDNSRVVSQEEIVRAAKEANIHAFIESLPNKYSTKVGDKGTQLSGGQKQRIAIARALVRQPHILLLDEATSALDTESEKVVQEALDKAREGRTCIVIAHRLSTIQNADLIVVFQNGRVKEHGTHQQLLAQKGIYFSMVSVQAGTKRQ

In the case of `CN(C)C(=O)C(CCN1CCC(O)(c2ccc(Cl)cc2)CC1)(c1ccccc1)c1ccccc1`, the fluorescence ratio [1] was 1.06 (inactive), the AC50 [2] was 20.9 µM (active) and the outcome [3] was “inactive”. The log fold change Tl+ flux (F380Y) was 0.113 (active), the log fold change Tl+ flux (F380Y/beta1) was 0.203 (active) and the log fold change Tl+ flux (F380Y/beta2Delta) was 0.103 (active). For the same compound, the log fold change Tl+ flux (F380Y/beta4) was 0.119 (active), the log fold change Tl+ flux [4] was -0.0267 (inactive) and the log fold change Tl+ flux (R275C) was -0.645 (active). The log fold change Tl+ flux (R275C/beta1) was 0.0279 (inactive), the log fold change Tl+ flux (R275C/beta2Delta) was -0.504 (active) and the log fold change Tl+ flux (R275C/beta4) was -0.104 (inactive). For the same compound, the log fold change Tl+ flux (R275C/Slo1WT/beta2) was 0.0159 (inactive).
For `COc1c2occc2cc2ccc(=O)oc12`, the fluorescence slope change [5] was 78.2% (active), the inclusion score [6] was 2 and the fluorescence ratio [1] was 0.98 (inactive). The outcome [2] was “inactive”, the outcome [3] was “inactive” and the outcome [7] was “inactive”. For the same compound, the log fold change Tl+ flux (F380Y) was -0.0152 (inactive), the log fold change Tl+ flux (F380Y/beta1) was 0.0099 (inactive) and the log fold change Tl+ flux (F380Y/beta2Delta) was -0.0131 (inactive). For the same compound, the log fold change Tl+ flux (F380Y/beta4) was 0.0241 (inactive), the log fold change Tl+ flux [4] was 0.011 (inactive) and the log fold change Tl+ flux (R275C) was 0.0168 (inactive). The log fold change Tl+ flux (R275C/beta1) was -0.00904 (inactive), the log fold change Tl+ flux (R275C/beta2Delta) was 0.0233 (inactive) and the log fold change Tl+ flux (R275C/beta4) was 0.0801 (inactive). The log fold change Tl+ flux (R275C/Slo1WT/beta2) was 0.00849 (inactive).
For `Oc1ccc(O)cc1`, the parasite load remaining [8] was 24.8% (inactive) and -0.995% (inactive) and the viability [8] was 92.7% and 79.1%.
With `CCCC(=O)Nc1ccc(OCC(O)CNC(C)C)c(C(C)=O)c1` (stereo unspecified) the inclusion score [6] was 2, the fluorescence ratio [1] was 0.9 (inactive) and the log fold change Tl+ flux (F380Y) was -0.0134 (inactive). The log fold change Tl+ flux (F380Y/beta1) was 0.00237 (inactive), the log fold change Tl+ flux (F380Y/beta2Delta) was -0.0305 (inactive) and the log fold change Tl+ flux (F380Y/beta4) was -0.0162 (inactive). For the same compound, the log fold change Tl+ flux [4] was 0.00552 (inactive), the log fold change Tl+ flux (R275C) was -0.005 (inactive) and the log fold change Tl+ flux (R275C/beta1) was -0.0201 (inactive). For the same compound, the log fold change Tl+ flux (R275C/beta2Delta) was -0.0513 (inactive), the log fold change Tl+ flux (R275C/beta4) was 0.0245 (inactive) and the log fold change Tl+ flux (R275C/Slo1WT/beta2) was -0.0238 (inactive).
In the case of `CCCC(CCC)C(=O)O`, the inclusion score [6] was 2, the fluorescence ratio [1] was 1.04 (inactive) and the outcome [7] was “inactive”. For the same compound, the inhibition ([9]; at 0.5 µM) was -27.6% (inactive) and -16.5% (inactive), the inhibition ([9]; measured here: combination with BGB IC40, at 0.05 µM) was -35.5% and -12.1% and the inhibition ([9]; measured here: combination with cisplatin, at 0.5 µM) was -35% and -39.3%. For the same compound, the inhibition ([9]; measured here: combination with cisplatin, at 5 µM) was 2.7% and -48.1%, the inhibition ([10]; at 0.5 µM) was -45.4% (inactive) and -15.9% (inactive) and the inhibition ([10]; measured here: combination with BGB at IC20, at 0.5 µM) was -45.9% and -23.5%. The inhibition ([10]; measured here: combination with cisplatin at IC20, at 0.5 µM) was -34.5% and 0.202%, the inhibition ([11]; at 0.5 µM) was -15.1% (inactive) and -0.6% (inactive) and the inhibition ([11]; measured here: combo with BGB at IC20, at 0.5 µM) was -17% and -10.3%. The inhibition ([11]; measured here: combo with cisplatin at IC20, at 0.5 µM) was -14.1% and 6.37%, the log fold change Tl+ flux (F380Y) was -0.0169 (inactive) and the log fold change Tl+ flux (F380Y/beta1) was -0.0195 (inactive). For the same compound, the log fold change Tl+ flux (F380Y/beta2Delta) was 0.0329 (inactive), the log fold change Tl+ flux (F380Y/beta4) was 0.0134 (inactive) and the log fold change Tl+ flux [4] was -0.023 (inactive). The log fold change Tl+ flux (R275C) was 0.0376 (inactive), the log fold change Tl+ flux (R275C/beta1) was -0.0394 (inactive) and the log fold change Tl+ flux (R275C/beta2Delta) was 0.0234 (inactive). The log fold change Tl+ flux (R275C/beta4) was 0.0354 (inactive) and the log fold change Tl+ flux (R275C/Slo1WT/beta2) was -0.0422 (inactive).
For `NC(=O)c1cccnc1`, the parasite load remaining [8] was 64% (inactive) and 68.4% (inactive) and 18% (inactive), the viability [8] was 200% and 89.4% and 114% and the fluorescence ratio [1] was 1.01 (inactive). For the same compound, the outcome [2] was “inactive”, the outcome [3] was “inactive” and the outcome [7] was “inactive”. For the same compound, the log fold change Tl+ flux (F380Y) was -0.0169 (inactive), the log fold change Tl+ flux (F380Y/beta1) was -0.0163 (inactive) and the log fold change Tl+ flux (F380Y/beta2Delta) was -0.015 (inactive). The log fold change Tl+ flux (F380Y/beta4) was 0.00589 (inactive), the log fold change Tl+ flux [4] was 0.0332 (inactive) and the log fold change Tl+ flux (R275C) was -0.0297 (inactive). For the same compound, the log fold change Tl+ flux (R275C/beta1) was 0.0353 (inactive), the log fold change Tl+ flux (R275C/beta2Delta) was 0.0215 (inactive) and the log fold change Tl+ flux (R275C/beta4) was 0.0149 (inactive). For the same compound, the log fold change Tl+ flux (R275C/Slo1WT/beta2) was 0.0115 (inactive).
In the case of `CC(C(=O)O)c1cccc(C(=O)c2ccccc2)c1` (stereo unspecified), the fluorescence slope change [5] was 70.4% (active), the inclusion score [6] was 2 and the outcome [3] was “inactive”. The outcome [7] was “inactive”, the log fold change Tl+ flux (F380Y) was 0.0438 (inactive) and the log fold change Tl+ flux (F380Y/beta1) was -0.011 (inactive). For the same compound, the log fold change Tl+ flux (F380Y/beta2Delta) was 0.023 (inactive), the log fold change Tl+ flux (F380Y/beta4) was 0.0138 (inactive) and the log fold change Tl+ flux [4] was 0.0363 (inactive). The log fold change Tl+ flux (R275C) was -0.00546 (inactive), the log fold change Tl+ flux (R275C/beta1) was -0.000822 (inactive) and the log fold change Tl+ flux (R275C/beta2Delta) was -0.0306 (inactive). For the same compound, the log fold change Tl+ flux (R275C/beta4) was 0.00182 (inactive) and the log fold change Tl+ flux (R275C/Slo1WT/beta2) was -0.0223 (inactive).
